{"source": "PubChem BioAssay (Tox21)", "note": "Results filed as inconclusive are left out. Where a call stands in place of a potency, no number is given. Unmarked numbers belong to inactive results. Activity calls are given as the source filed them. Calls follow the shape of the dose curve; as a rule, active = well fitted cell-killing curve with a large enough effect in the repeat runs; inconclusive = weak or mixed curves, or effect the other way; inactive = flat fitted curve, though single readings scatter.", "data": [{"assay": "qHTS RealTime-Glo MT Cell Viability Assay in HepG2 cells - 0 hour (AID 1224889); also: nearly all actives have a fitted effect of over 50% in size", "details": "RealTime-Glo luminescence; series mostly up to 76.8 µM", "description": "U.S. Tox21 Program National Center for Advancing Translational Sciences [NCATS] NIH Chemical Genomics Center [NCGC] U.S. Environmental Protection Agency [EPA] National Institutes of Environmental Health Sciences [NIEHS] National Toxicology Program [NTP] U.S. Food and Drug Administration [FDA] Tox21 Assay Overview: Measure of cell viability is critical in the cell-base assay. Analysis of cell viability is necessary for the characterization of cell responses to cytotoxic drugs and environmental stress. A RealTime-Glo MT Cell Viability Assay to monitor cell viability in real time of continues cell culture during 40 hours of compound treatment was used to screen Tox21 10K library compounds in HepG2 cells. The RealTime-Glo MT Cell Viability Assay is a nonlytic, homogeneous, bioluminescent method to measure cell viability in real time using a simple, plate-based method. The assay involves adding NanoLuc luciferase and a cell-permeant prosubstrate to cells in culture. Viable cells reduce the proprietary prosubstrate to generate a substrate for NanoLuc luciferase. This substrate diffuses from cells into the surrounding culture medium, where it is rapidly used by the NanoLuc Enzyme to produce a luminescent signal. The signal correlates with the number of viable cells, making the assay well suited for cytotoxicity studies.\nTox21 Assay Protocol Summary: The mixture of HepG2 cell suspension and reagents were dispensed at 600cells/6 ul/well in 1536-well tissue culture treated black solid bottom plates using a Multidrop dispenser. After the assay plates were incubated at a 37 C/5% CO2 incubator for 5 hours, 23 nL of compounds dissolved in DMSO, positive and negative controls was transferred to the assay plate by a pintool work station. The plates were incubated at 37 C for 40 hours. The luminescence intensity were measured at 0h, 8h, 16h, 24h, 32h and 40h time points using ViewLux plate reader during compound treatment.", "values": [{"smiles": "C[C@@H](O)[C@H](N)C(=O)O", "activity change, negative = cytotoxicity": "0.322% [at 15.8 µM]"}, {"smiles": "CCCC(=O)OCCc1ccccc1", "Potency": "inactive"}, {"smiles": "O=S(=O)(O)c1ccc(Nc2nc(Nc3ccc(/C=C/c4ccc(Nc5nc(Nc6ccc(S(=O)(=O)O)cc6)nc(N(CCO)CCO)n5)cc4S(=O)(=O)O)c(S(=O)(=O)O)c3)nc(N(CCO)CCO)n2)cc1", "Potency": "inactive"}, {"smiles": "CCN(CCN)c1cccc(C)c1", "Potency": "inactive"}, {"smiles": "COc1ccc(-c2coc3cc(O)ccc3c2=O)cc1", "Potency": "inactive"}, {"smiles": "CCCCCCCCCCCC(=O)OCC(C)OC(=O)CCCCC(=O)O", "note": "(stereo not given)", "Potency": "inactive"}, {"smiles": "O=C(O)CN(CCN(CC(=O)O)CC(=O)O)CC(=O)O", "activity change, negative = cytotoxicity": "-5.49% [at 2.72 µM]"}, {"smiles": "C=C(C)C(=O)OCCCCCCCCCC", "Potency": "inactive"}, {"smiles": "c1ccc(C(O[C@@H]2CCCN(CCc3ccc4c(c3)OCO4)C2)c2ccccc2)cc1", "Potency": "inactive"}, {"smiles": "CC(C)(C)NSc1nc2ccccc2s1", "Potency": "inactive"}, {"smiles": "CCCCCCCCCCCCCC[N+](C)(C)Cc1ccccc1", "Potency": "inactive"}, {"smiles": "CC(C)OC(=O)C(O)(CC(=O)O)CC(=O)O", "Potency": "inactive"}, {"smiles": "CCC(COC(=O)CCS)(COC(=O)CCS)COC(=O)CCS", "Potency": "inactive"}, {"smiles": "CCCCCCOC(=O)C(C)CC", "note": "(stereo not given)", "Potency": "inactive"}, {"smiles": "CN1CCN2c3ccccc3Cc3ccccc3C2C1", "note": "(stereo not given)", "Potency": "inactive"}, {"smiles": "O=C(O)CCN(C1(C(=O)NO)CCCC1)S(=O)(=O)c1ccc(Oc2ccc(F)cc2)cc1", "Potency": "inactive"}, {"smiles": "[Cl][Pt-2]([Cl])([Cl])[Cl]", "Potency": "inactive"}, {"smiles": "COC(=O)c1ccccc1C", "Potency": "inactive"}, {"smiles": "Cc1cc(-c2ccc(N=Nc3cc(S(=O)(=O)O)c4ccccc4c3N)c(C)c2)ccc1N=Nc1cc(S(=O)(=O)O)c2ccccc2c1N", "Potency": "inactive"}, {"smiles": "Sc1nc2ccccc2s1", "Potency": "inactive"}, {"smiles": "Cc1cc(C(C#N)c2ccc(Cl)cc2)c(Cl)cc1NC(=O)c1cc(I)cc(I)c1O", "note": "(stereo not given)", "Potency": "inactive"}, {"smiles": "CC(=O)OCC=C(C)C", "Potency": "inactive"}, {"smiles": "CC1=Nc2ccccc2C1(C)C", "Potency": "inactive"}, {"smiles": "COc1cc(/C=C/c2ccccc2)oc(=O)c1", "Potency": "inactive"}, {"smiles": "Cc1ccc(C(C)C)cc2c(C)ccc1-2", "Potency": "inactive"}, {"smiles": "CCCCCCCCCCCCOC(=O)c1ccc(O)cc1", "Potency": "inactive"}, {"smiles": "O=[N+]([O-])c1cccc(C(F)(F)F)c1", "Potency": "inactive"}, {"smiles": "CCCC1CCC(=O)CC1", "Potency": "inactive"}, {"smiles": "CC(C)Cn1cnc2c(N)nc3ccccc3c21", "activity change, negative = cytotoxicity": "12.8% [at 15.8 µM]"}, {"smiles": "COc1cccc(OC)c1C(=O)O", "Potency": "inactive"}, {"smiles": "C#C[C@]1(OC(C)=O)CC[C@H]2[C@@H]3CCC4=C/C(=N/O)CC[C@@H]4[C@H]3CC[C@@]21CC", "Potency": "inactive"}, {"smiles": "O=C(O)O", "activity change, negative = cytotoxicity": "-3.52% [at 6.97 µM]"}, {"smiles": "OCC(F)(F)F", "Potency": "inactive"}, {"smiles": "O=C(O)c1cc(-c2ccc(F)cc2F)ccc1O", "Potency": "inactive"}, {"smiles": "CN(C)Cc1cc(C(C)(C)C)c(O)c(C(C)(C)C)c1", "Potency": "inactive"}, {"smiles": "O=C1CCc2ccc(OCCCCN3CCN(c4cccc(Cl)c4Cl)CC3)cc2N1", "Potency": "inactive"}, {"smiles": "O=C(/C=C/c1ccc(O)c(O)c1)O[C@@H](C(=O)O)[C@@H](OC(=O)/C=C/c1ccc(O)c(O)c1)C(=O)O", "Potency": "inactive"}, {"smiles": "O=S(=O)(O)c1ccccc1/C=C/c1ccc(-c2ccc(/C=C/c3ccccc3S(=O)(=O)O)cc2)cc1", "Potency": "inactive"}, {"smiles": "Cc1c2ccccc2c(C)c2c1ccc1ccccc12", "Potency": "inactive"}, {"smiles": "Nc1nc(N)nc(-c2cc(Cl)ccc2Cl)n1", "Potency": "inactive"}]}]}
